DAX1 inh-1: DAX1 (NR0B1) inhibition, primary screen | inhibition, % at 6.8 µM | HEK293T StAR-luciferase reporter, SF-1/DAX-1 repression relief | 370,000 compounds, 1.1% hits | AID 652010;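 active = inhibition above the mean over all tested compounds plus 3 SD, cut at about 3.6% in these data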;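 also: higher inhibition means more luminescence from relief of DAX-1 repression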
hcDAF-12 act: activators of H. contortus DAF-12 nuclear receptor. HEK293 hcDAF-12 lit1-tk-luc reporter, luminescence; 0% DMSO, 100% Δ7-dafachronic acid. activation, % at 6.8 µM. 370,000 compounds, 1.4% hits. AID 652067;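 active = activation above the mean of all tested compounds plus 3 SD, cut at about 5.5% in these data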
hgDAF-12 ag: activates the H. glycines DAF-12 receptor ligand-binding domain; 370,000 compounds, 1.8% hits; HEK293 GAL4-hgDAF12 UAS-luciferase reporter, agonist luminescence; normalized to butyrate control; activation, % at 6.8 µM;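 active = activation above a cutoff set at the mean of all screened compounds plus 3 SD, cut at about 10% in these data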
DAX1 inh-2: inhibits human nuclear receptor DAX1; 340,000 compounds, 0.99% hits; HEK293 Gal4-DAX1 luciferase reporter, luminescence; inhibition, % at 6.75 µM; P51843; AID 504766;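 active = inhibition above the mean over all tested compounds plus 3 SD, cut at about 4.2% in these data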;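 also: inhibition shows as a rise in luminescence from relieved DAX1 repression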
Wee1 degr inh: blocks degradation of human Wee1 kinase; P30291; HeLa Luc-Wee1K328M stability, luciferase luminescence; 100% = proteasome inhibitor MG132 effect; reporter increase, % at 5 µM; AID 1321; 220,000 compounds, 1.2% hits;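 active = activation above the mean of all tested compounds plus 3 SD, set per screening run, cut at about 8.8% in these data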;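 also: cells exposed to compound for 20 h before luminescence read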
Target sequence (P30291 whole entry K328M): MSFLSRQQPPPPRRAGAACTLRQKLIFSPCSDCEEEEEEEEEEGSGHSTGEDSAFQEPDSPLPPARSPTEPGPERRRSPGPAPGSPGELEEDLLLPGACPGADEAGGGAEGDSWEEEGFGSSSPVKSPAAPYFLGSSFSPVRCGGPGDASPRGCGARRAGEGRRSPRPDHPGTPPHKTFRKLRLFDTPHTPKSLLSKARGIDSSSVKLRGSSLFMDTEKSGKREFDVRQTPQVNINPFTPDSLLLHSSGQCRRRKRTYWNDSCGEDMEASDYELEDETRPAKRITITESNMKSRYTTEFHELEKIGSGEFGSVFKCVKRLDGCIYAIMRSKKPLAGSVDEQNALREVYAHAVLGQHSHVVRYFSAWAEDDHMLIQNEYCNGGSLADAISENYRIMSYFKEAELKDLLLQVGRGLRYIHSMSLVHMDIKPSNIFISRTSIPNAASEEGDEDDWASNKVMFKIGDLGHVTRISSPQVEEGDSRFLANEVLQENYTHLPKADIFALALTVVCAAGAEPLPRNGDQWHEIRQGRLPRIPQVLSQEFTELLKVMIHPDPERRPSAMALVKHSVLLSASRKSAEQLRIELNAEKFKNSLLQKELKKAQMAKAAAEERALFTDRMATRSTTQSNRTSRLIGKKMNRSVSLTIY
ssDAF12 agonist: activates DAF-12 receptor from parasite S. stercoralis | HEK293 ssDAF-12/GRIP1 lit1-tk-luc reporter, luminescence; % of 3 µM dafachronic acid response | activation, % at 6.8 µM | 370,000 compounds, 1% hits | AID 652126;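 active = activation above the mean over all tested compounds plus 3 SD, cut at about 0.9% in these data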
LXR ag: LXR-beta agonism as hcDAF-12 counter-screen; shares compounds with hcDAF-12 act; HEK293 Gal4-LXR tk-luc reporter, luminescence, 24 h; normalized: DMSO 0%, positive control 100%; activation, % at 6.8 µM; 3,400 tested, under 10 active;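 active = mean percent activation of the reporter above a cutoff set as the average over tested compounds plus their standard deviation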
hcDAF12 conf: hcDAF-12 agonism, confirmation assay; activation, % at 6.8 µM; shares compounds with hcDAF-12 act; AID 743032; HEK293 hcDAF-12 lit1-tk-luc reporter, luminescence; % of Δ7-dafachronic acid response; 3,400 compounds, 61% hits;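 active = mean activation across triplicate tests above the threshold derived from the earlier primary screen, cut at about 5.5% in these data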
hgDAF12 conf: hgDAF-12 agonism, confirmation assay; HEK293 GAL4-hgDAF12 luciferase reporter, agonist mode; percent of butyrate response; shares compounds with hgDAF-12 ag; AID 743050; activation, % at 6.8 µM; 3,300 compounds, 80% hits;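 active = mean activation over triplicate wells above the hit cutoff derived from the earlier primary screen, cut at about 11% in these data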
LXR ag 2: counter-screen for DAF-12 agonists: agonists of human LXR-beta. shares compounds with hgDAF-12 ag. HEK293 Gal4-LXR luciferase reporter, 24 h. activation, % at 6.8 µM. 3,300 tested, under 10 active. AID 743051;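 active = mean activation of the triplicate above a set limit carried over from the primary screen, none filed active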
A number is an active result; - = inactive; . = no result given. Rows were chosen to be rich in hits. Some 4.6% of all compounds tested hit in one or more screens of this group.

SMILES	DAX1 inh-1	hcDAF-12 act	hgDAF-12 ag	DAX1 inh-2	Wee1 degr inh	ssDAF12 agonist	LXR ag	hcDAF12 conf	hgDAF12 conf	LXR ag 2
CCCC1CCC2(CCCN2CCOC(=S)Nc2ccccc2)CC1 (centres undefined)	.	-	-	.	.	-	.	.	.	.
O=C(Nc1ccc(N2CCCC2)cc1)c1cc(Cl)ccc1Cl	-	-	-	-	.	-	.	.	.	.
CCOc1ccc(-c2c(=O)n(O)c3ccccc3[n+]2[O-])cc1	-	7.8	21	-	.	-	-	-	41	-
CCc1ccc(C2c3[nH]c4ccccc4c3CCN2C(=O)CN2CCN(CC)CC2)cc1 (centres undefined)	-	8.5	-	-	-	-	-	-	.	.
Cc1cc(C)cc(NS(=O)(=O)CCCS(=O)(=O)Nc2cc(C)cc(C)c2)c1	-	-	-	-	.	-	.	.	.	.
O=C(c1cccc(C(F)(F)F)c1)N1CC[C@H]2[C@H](CCCN2Cc2ccc(F)cc2)C1	-	-	-	.	.	-	.	.	.	.
N#CC(C#N)=Cc1cc2ccccc2nc1N1CCCCC1	-	7.1	-	-	-	-	-	-	.	.
O=C1CCC(/C=C/c2ccccc2)=NN1	-	-	-	-	-	-	.	.	.	.
CCCC(C)NC(=O)Cc1ccccc1[N+](=O)[O-] (centres undefined)	-	7.3	-	-	-	1.1	-	5.9	.	.
CC(=NC1CCCCC1)C1=C(O)c2ccccc2C1=O	4.2	8.1	15.8	-	-	-	-	5.8	15.1	-
Cc1nn(-c2ccc3ccccc3c2)c(=O)c2ccccc12	-	12	16	-	-	1.7	-	8.5	15	-
CCCCCC(=O)N/N=C(\C)c1ccc(NC(=O)c2ccco2)cc1	-	-	-	-	-	-	.	.	.	.
CCCCC[C@H](C)N1C[C@H](COCc2ccccc2)Oc2cc(N3CCC[C@H]3CO)ccc2S1(=O)=O	-	-	-	.	.	-	.	.	.	.
N[C@H]1C(O)O[C@H](CO)[C@@H](O)[C@@H]1O (some centres undefined)	-	-	-	-	.	-	.	.	.	.
O=C(Nc1nccs1)c1ccc2ccccc2c1	-	17	21	-	.	2.2	-	14	26	-
CN(C)CCN1CCN(C2CN(Cc3ccccc3)S(=O)(=O)C2)CC1 (centres undefined)	-	-	-	.	.	-	.	.	.	.
COc1cc(NC(=O)c2cc(-c3ccco3)on2)c(OC)cc1Cl	-	6.6	-	-	-	-	-	7.7	.	.
O=C(COC(=O)c1c[nH]c2ccccc12)Nc1ccccc1	-	-	-	-	.	-	.	.	.	.
COc1cccc(/C=N/NC(=S)Nc2cccnc2)c1	-	-	-	-	-	-	.	.	.	.
CCCCCN1CCCCC(NC(=O)c2ccc(C)cc2)C1=O (centres undefined)	-	-	-	.	.	-	.	.	.	.
Cc1ccc2nc(SCn3nnc4ccccc4c3=O)[nH]c2c1	4.1	9.8	24	-	-	1.8	-	10	16	-
Cc1ccn2cc(-c3ccc(O)c(O)c3)nc2c1	-	7.0	-	-	.	-	-	7.5	.	.
COc1ccc(N=c2oc3ccc(OC)cc3cc2-c2nc3ccccc3[nH]2)cc1	-	6.7	15	-	-	2.5	-	-	10	-
CCN(C(=O)COC(=O)c1nc(Cl)ccc1Cl)C1CCS(=O)(=O)C1 (centres undefined)	-	-	-	-	.	-	.	.	.	.
O=C1Nc2ccccc2C1=Nc1ccccc1-c1ccccc1	-	-	-	-	.	-	.	.	.	.
SMILES	DAX1 inh-1	hcDAF-12 act	hgDAF-12 ag	DAX1 inh-2	Wee1 degr inh	ssDAF12 agonist	LXR ag	hcDAF12 conf	hgDAF12 conf	LXR ag 2
CCNC(=S)/N=C(\N)Nc1nc(C)c2cc(C)ccc2n1	4.3	6.6	14	4.6	-	-	-	7.6	13	-
CN/N=C(\Cc1nc2ccccc2[nH]1)c1ccc([N+](=O)[O-])cc1	-	7.0	-	-	-	-	-	7.8	.	.
Cc1ccc(C2C(C(=O)O)c3ccccc3C(=O)N2C)c(C)c1 (centres undefined)	-	-	-	-	-	-	.	.	.	.
CCCCn1nnnc1C(c1ccc(OC)cc1)N1CCN(C/C=C/c2ccccc2)CC1 (centres undefined)	-	-	-	.	.	-	.	.	.	.
COc1ccc(/C=C2\Oc3ccccc3C2=O)cc1	-	7.2	10.4	-	.	-	-	-	.	.
C[C@H](NC(=O)c1nc[nH]c1C(=O)N[C@@H](Cc1ccccc1)C(=O)OC(C)(C)C)C(=O)OCc1ccccc1	-	-	-	-	.	-	.	.	.	.
Cc1nnc(NC(=O)C2COc3ccccc3O2)s1 (centres undefined)	-	-	-	-	-	-	.	.	.	.
CCN(CC)C(=O)c1ccc2sc([C@@H]3O[C@H](CO)[C@H](O)[C@H](O)[C@H]3O)nc2c1	-	-	-	.	.	-	.	.	.	.
COc1ccc([C@H]2C[C@H](n3cc(COC(=O)c4ccccc4)nn3)[C@@H](O)CN2CC2CCCCC2)cc1	-	-	-	-	.	-	.	.	.	.
CCCNC(=O)N(C)C[C@@H]1Oc2ncc(-c3ccncc3)cc2C(=O)N([C@H](C)CO)C[C@@H]1C	-	-	-	-	.	-	.	.	.	.
COc1cccc(-c2nc(-c3ccc(Br)o3)no2)c1	4.4	7.6	30.5	5.4	-	2.0	-	11.9	23.1	-
O=[N+]([O-])c1ccccc1COc1ccc(Cl)c2cccnc12	-	9.1	15	4.8	.	-	-	7.8	16	-
Cc1c(C(=O)Nc2nccs2)oc2ccccc12	-	15	18	4.6	.	3.2	-	13	25	-
COc1ccc2[nH]c(C(=O)Nc3cccc(C)n3)cc2c1	3.7	7.9	15	.	-	0.9	-	6.2	22	-
COc1ccccc1Cc1c(-c2ccc(F)cc2)nc2cc(C)c(Br)c(C)n12	-	8.6	-	.	.	1.1	-	6.7	.	.
O=C(Nc1nccs1)c1ccc(Br)cc1	-	-	-	-	.	-	.	.	.	.
O=C(O)CCC(=O)c1ccc(C2CCCCCC2)cc1	-	-	-	.	.	-	.	.	.	.
Cc1cc2nn(-c3ccccc3)nc2cc1NC(=O)c1cccs1	-	-	-	-	-	-	.	.	.	.
